Assay [1] is described as follows: small molecules captured by biotinylated probe aFSTL3 – biochemical, small-molecule microarray, fluorescence 635/667, stem cell growth factor project, primary screen (AID 1064).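 Note: measures binding of the biotinylated anti-FSTL3 antibody to printed compounds.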 The settings on record: higher = more signal.
Assay [2] in a line: binders from COS7 lysate, DM2A8 probe, primary screen, torsin A project, cell lysate, small-molecule microarray, fluorescence 635/667 (AID 1065). As to conditions: higher = more signal, COS7 lysate expressing mutant human TOR1A.
Assay [3] can be described thus: small molecules captured by biotinylated probe aFGF2 – biochemical, small-molecule microarray, fluorescence 635/667, stem cell growth factor project, primary screen (AID 1067).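 Note: measures binding of biotinylated aFGF2 protein to printed compounds on slides; z-score merges feature fluorescence and signal-to-noise across triplicate slides.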 As to conditions: higher = more signal.
A short description of assay [4]: small molecules captured by biotinylated probe aFGF10 – biochemical, small-molecule microarray, fluorescence 635/667, stem cell growth factor project, primary screen (AID 1071).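 Note: score merges 667 nm spot intensity and signal to noise from triplicate slides.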 As to conditions: higher = more signal.
The target of assay [5] is Neurogenic locus notch homolog protein 2 (Homo sapiens) (UniProt Q04721). The assay is described as follows: small molecules binding Notch2 protein – biochemical, small-molecule microarray, 635 nm fluorescence, stem cell growth factors, primary screen (AID 1073). As to conditions: higher = more signal.
Assay [6] concerns the target Pro-neuregulin-1, membrane-bound isoform (Homo sapiens) (UniProt Q02297). The experiment in a line: small molecules binding neuregulin-1 protein – biochemical, small-molecule microarray, fluorescence 635/667, psychiatric disease protein project, primary screen (AID 1075).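 Note: score combines 667 nm spot fluorescence with signal to noise.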 As to conditions: NRG1 binding, 635 nm fluorescence, higher = more signal.
Assay [7] has as its system Neuregulin-1 EGF-like domain. The experiment in a line: small molecules binding NRG1 EGF domain – biochemical, small-molecule microarray, 635 nm fluorescence, primary screen (AID 1081).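 Note: binding of the protein to compounds printed on small-molecule microarray slides.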 The settings on record: higher = more signal.
Assay [8] can be described thus: FRG1 expression reporter modulators in myotubes – cell-based, C2C12 myotubes, firefly/Renilla luciferase, luminescence, FRG1 inhibition for FSHD, primary screen (AID 1084). As to conditions: FRG1 promoter luciferase, higher = more signal, called active from +8 up or from −8 down.
A short description of assay [9]: small molecules captured by biotinylated probe aFST – biochemical, small-molecule microarray, fluorescence 635/667, stem cell growth factor project, primary screen (AID 1086).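 Note: score merges 667 nm fluorescence with signal-to-noise of each printed compound spot.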 As to conditions: higher = more signal.
The nature of assay [10]: binders of probe aHhip on microarray, primary screen, stem cell growth factor project, biochemical, small-molecule microarray, fluorescence 635/667 (AID 1087).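 Note: score merges spot fluorescence at 667nm with spot signal to noise ratio.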 As to conditions: higher = more signal.
Assay [11] concerns PRMT1 (protein arginine N-methyltransferase 1). The assay is described as follows: small molecules binding arginine methyltransferase PRMT1 – biochemical, small-molecule microarray, 635 nm fluorescence, primary screen (AID 1088).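 Note: binding of Prmt1 protein to compounds spotted on small-molecule microarray slides.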 As to conditions: higher = more signal.
Assay [12] in a line: growth effects on S. cerevisiae YJM789 – YJM789 clinical isolate, OD600, 24 h, basal, primary screen (AID 1089).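 Note: growth of clinical yeast isolate S. cerevisiae YJM 789 seeded 1000 cells per well; test concentration not given here.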 As to conditions: higher = more signal, called active from +8 up or from −8 down.
The nature of assay [13]: S. pombe growth modifiers, basal conditions – strain 972, OD600, 24 h, no modulator, primary screen (AID 1090).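 Note: basal condition with compound alone and no growth modifier present; test concentration not given here.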 As to conditions: S. pombe 972 growth, higher = more signal, called active from +8 up or from −8 down.
The nature of assay [14]: budding yeast growth modifiers under rapamycin – strain BY4716, OD600, 96 h, primary screen (AID 1091). Note: test concentration not given here. As to conditions: S. cerevisiae BY4716 + rapamycin, higher = more signal, called active from +8 up or from −8 down.
Assay [15] deals with Torsin-1A-interacting protein 2 (Homo sapiens) (UniProt Q8NFQ8). The experiment in a line: small molecules binding lysate-expressed LULL1 – cell lysate, human LULL1 lysate, 635/667 nm fluorescence, primary screen (AID 1092).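 Note: probe is lysate of COS7 cells overexpressing human LULL1; score merges per-feature 667 nm fluorescence with signal-to-noise.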 As to conditions: small-molecule microarray, hLULL1 lysate binding, 635 nm fluorescence; higher = more signal.
A short description of assay [16]: optical density change of DRC41 E. coli – strain DRC41, OD650, 24 h, E. coli filamentation project, primary screen (AID 1093).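 Note: MC1000 strain lacking acrAB efflux and sulA so SOS filamentation is blocked; test concentration not given here.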 The settings on record: E. coli DRC41 growth, higher = more signal, called active from +8 up or from −8 down.
Assay [17] in a line: probe aLefty2 binding to arrayed compounds – biochemical, biotinylated probe, 635/667 nm fluorescence, primary screen (AID 1094).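 Note: score merges spot fluorescence near 667 nm with spot signal-to-noise ratio.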 As to conditions: small-molecule microarray, higher = more signal.
Assay [18] has as its system Noggin (protein binding on small-molecule microarray). The experiment in a line: small molecules binding Noggin protein – biochemical, 635/667 nm fluorescence, primary screen (AID 1095).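 Note: score merges 667 nm feature fluorescence with signal to noise over triplicate slides.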 As to conditions: 635 nm fluorescence, higher = more signal.
In assay [19] the target is Neurogenic locus notch homolog protein 3 (Homo sapiens) (UniProt Q9UM47). The assay is described as follows: small molecules binding NOTCH3 protein – biochemical, 635/667 nm fluorescence, primary screen (AID 1096). The settings on record: small-molecule microarray, 635 nm fluorescence, higher = more signal.
Assay [20] is described as follows: probe aEGFR binding to arrayed compounds – biochemical, biotinylated probe, 635/667 nm fluorescence, primary screen (AID 1097).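 Note: probe is a biotinylated anti-EGFR antibody binding compounds printed on slides; score combines fluorescence near 667 nm and signal to noise of each spot.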 As to conditions: small-molecule microarray, higher = more signal.

Activity calls are given as the source filed them.

Torsin-1A-interacting protein 2 (Homo sapiens), sequence (Q8NFQ8 whole entry, looked up): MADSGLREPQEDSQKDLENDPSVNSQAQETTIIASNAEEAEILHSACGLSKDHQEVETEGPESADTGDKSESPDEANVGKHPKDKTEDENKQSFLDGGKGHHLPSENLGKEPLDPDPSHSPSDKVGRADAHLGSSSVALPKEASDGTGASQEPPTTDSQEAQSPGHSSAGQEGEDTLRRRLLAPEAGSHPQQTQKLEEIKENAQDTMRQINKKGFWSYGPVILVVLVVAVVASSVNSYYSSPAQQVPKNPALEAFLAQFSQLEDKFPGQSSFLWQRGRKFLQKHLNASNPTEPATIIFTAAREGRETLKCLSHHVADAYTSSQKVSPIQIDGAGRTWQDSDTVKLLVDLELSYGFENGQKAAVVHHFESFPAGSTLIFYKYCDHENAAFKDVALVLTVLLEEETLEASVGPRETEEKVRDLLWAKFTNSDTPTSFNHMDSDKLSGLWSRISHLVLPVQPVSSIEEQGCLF
Neurogenic locus notch homolog protein 3 (Homo sapiens), sequence (Q9UM47 whole entry, looked up): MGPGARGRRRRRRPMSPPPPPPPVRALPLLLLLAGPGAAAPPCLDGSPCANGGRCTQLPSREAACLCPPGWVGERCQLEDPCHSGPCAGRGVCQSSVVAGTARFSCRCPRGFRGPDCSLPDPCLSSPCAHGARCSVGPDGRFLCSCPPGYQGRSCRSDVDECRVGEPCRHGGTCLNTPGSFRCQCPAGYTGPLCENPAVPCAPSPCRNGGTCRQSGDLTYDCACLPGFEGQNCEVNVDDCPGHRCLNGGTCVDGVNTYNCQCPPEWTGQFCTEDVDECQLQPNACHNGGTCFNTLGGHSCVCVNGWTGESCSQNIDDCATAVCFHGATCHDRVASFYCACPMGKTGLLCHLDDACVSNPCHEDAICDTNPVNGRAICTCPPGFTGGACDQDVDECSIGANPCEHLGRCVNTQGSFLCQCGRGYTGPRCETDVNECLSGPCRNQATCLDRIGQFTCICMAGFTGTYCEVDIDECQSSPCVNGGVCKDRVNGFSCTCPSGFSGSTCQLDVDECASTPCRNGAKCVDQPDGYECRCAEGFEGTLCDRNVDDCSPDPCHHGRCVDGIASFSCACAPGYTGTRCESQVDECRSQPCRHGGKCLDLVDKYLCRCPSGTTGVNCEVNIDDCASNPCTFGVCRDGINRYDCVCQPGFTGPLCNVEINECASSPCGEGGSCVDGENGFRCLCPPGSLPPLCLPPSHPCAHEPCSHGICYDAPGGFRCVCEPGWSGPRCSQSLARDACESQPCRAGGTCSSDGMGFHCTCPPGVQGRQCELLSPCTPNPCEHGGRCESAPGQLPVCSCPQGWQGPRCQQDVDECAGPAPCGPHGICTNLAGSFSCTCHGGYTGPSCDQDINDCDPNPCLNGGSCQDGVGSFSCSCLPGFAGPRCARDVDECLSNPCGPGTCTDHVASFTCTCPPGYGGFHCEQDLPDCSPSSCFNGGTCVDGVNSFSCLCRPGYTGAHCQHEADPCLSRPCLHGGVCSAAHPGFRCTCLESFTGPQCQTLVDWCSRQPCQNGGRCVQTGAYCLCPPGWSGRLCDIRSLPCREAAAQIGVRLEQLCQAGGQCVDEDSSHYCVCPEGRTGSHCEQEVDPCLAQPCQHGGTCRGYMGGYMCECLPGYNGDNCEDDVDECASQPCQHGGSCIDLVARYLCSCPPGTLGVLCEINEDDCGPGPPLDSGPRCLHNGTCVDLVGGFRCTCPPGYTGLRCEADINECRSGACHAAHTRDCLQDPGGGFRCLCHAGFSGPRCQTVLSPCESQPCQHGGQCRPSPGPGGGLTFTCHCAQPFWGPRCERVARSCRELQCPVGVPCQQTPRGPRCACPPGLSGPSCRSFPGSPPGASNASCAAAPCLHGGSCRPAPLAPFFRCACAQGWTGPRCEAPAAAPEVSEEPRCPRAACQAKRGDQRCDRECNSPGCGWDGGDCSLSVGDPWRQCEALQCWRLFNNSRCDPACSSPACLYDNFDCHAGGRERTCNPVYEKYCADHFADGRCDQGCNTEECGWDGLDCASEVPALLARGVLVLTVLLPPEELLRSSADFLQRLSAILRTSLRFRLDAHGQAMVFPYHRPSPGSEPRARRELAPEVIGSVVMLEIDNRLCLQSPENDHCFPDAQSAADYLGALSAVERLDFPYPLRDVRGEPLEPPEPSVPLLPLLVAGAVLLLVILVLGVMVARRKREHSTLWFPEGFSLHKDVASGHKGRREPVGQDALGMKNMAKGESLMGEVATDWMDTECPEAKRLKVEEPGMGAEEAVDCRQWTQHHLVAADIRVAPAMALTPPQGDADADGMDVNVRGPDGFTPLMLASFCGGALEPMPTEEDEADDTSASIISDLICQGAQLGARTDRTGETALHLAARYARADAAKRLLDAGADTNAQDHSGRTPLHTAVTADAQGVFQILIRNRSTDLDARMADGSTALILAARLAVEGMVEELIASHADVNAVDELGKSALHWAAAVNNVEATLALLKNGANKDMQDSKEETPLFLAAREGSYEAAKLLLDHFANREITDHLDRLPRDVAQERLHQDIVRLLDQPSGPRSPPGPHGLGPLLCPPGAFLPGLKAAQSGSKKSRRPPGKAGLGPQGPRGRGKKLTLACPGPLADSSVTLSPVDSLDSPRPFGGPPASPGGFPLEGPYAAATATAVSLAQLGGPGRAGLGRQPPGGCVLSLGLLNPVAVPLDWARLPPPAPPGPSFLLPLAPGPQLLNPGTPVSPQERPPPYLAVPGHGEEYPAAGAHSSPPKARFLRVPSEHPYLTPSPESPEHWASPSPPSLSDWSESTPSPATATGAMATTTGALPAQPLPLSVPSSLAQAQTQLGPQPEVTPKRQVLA
Pro-neuregulin-1, membrane-bound isoform (Homo sapiens), sequence (Q02297 whole entry, looked up, the tested form may be a part, canonical isoform): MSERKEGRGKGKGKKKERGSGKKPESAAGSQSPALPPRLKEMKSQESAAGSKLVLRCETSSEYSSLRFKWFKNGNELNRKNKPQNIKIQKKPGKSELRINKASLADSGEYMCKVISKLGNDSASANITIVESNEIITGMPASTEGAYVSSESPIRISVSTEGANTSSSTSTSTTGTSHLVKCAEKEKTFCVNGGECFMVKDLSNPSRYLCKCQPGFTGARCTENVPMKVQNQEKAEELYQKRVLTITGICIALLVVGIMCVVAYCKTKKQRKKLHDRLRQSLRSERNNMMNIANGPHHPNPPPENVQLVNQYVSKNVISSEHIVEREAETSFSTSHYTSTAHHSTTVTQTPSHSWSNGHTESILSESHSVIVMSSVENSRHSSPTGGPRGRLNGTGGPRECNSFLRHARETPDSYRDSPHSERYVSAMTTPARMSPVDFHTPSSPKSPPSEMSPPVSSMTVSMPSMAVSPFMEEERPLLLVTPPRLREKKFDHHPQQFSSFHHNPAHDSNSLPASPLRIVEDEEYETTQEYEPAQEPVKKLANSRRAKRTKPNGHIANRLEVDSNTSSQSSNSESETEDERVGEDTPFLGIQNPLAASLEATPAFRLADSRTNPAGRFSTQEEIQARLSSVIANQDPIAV

Take `CC(C)C(CO)N1C(=O)[C@@H]2C3C(=O)OCCC/C=C\[C@H]3OC23C=CCN(C(C)(C)C)C(=O)[C@@H]13` (stereo not given in full): the composite z-score was -0.0102 in assay [1]; -0.311 in assay [2]; -0.133 in assay [3]; -0.394 in assay [4]; -1.02 in [5]; -0.596 in [6]. Moreover, the composite z-score in [7] was 1.06; in assay [9], -0.418; in assay [10] it was 0.0274; in [11], -0.429; in [15], 0.895; in assay [17] it was -0.259. Moreover, the composite z-score is -0.733 in [18], -0.354 in assay [19] and -0.259 in assay [20]. The z-score in assay [8] was -0.241 (inactive); in assay [12], 0.465 (inactive); in [13], -0.415 (inactive); in assay [14] it was 0.0032 (inactive); in assay [16], -0.787 (inactive).

For `CCC[C@@H]1C[C@@]1(CCC)[C@@H](NC(=O)OCc1ccccc1)c1ccc(-c2ccccc2)cc1`, the composite z-score is 0.49 in assay [1]; -0.602 in [2]; 0.0572 in [3]; -0.68 in assay [4]; -0.527 in [5]; -0.271 in [6]. The composite z-score in [7] is -0.76; in assay [9] it was -0.294; in assay [10], 3.09; in assay [11], -0.936; in assay [15], 0.543; in assay [17] it was 0.239. Further, the composite z-score in assay [18] is -0.0553; in assay [19], -0.621; in assay [20], -0.186. The z-score in assay [8] was -1.93 (inactive); in assay [12] it was -0.979 (inactive); in assay [13], -15.5 (active); in assay [14], -0.0091 (inactive); in [16] it was 0.0945 (inactive).

For `O=C1O[C@H](c2ccccc2)[C@H](c2ccccc2)N2[C@H]1[C@@H](C(=O)Nc1nc3ccccc3s1)[C@]1(C(=O)Nc3ccc(C#CC4(O)CCCCCC4)cc31)[C@H]2c1ccccc1OCCO`, the composite z-score was -0.411 in [1]; 0.0728 in [2]; -0.048 in assay [3]; 1.05 in [4]; 1.23 in assay [5]; 0.77 in assay [6]. The composite z-score in assay [7] was 1.07; in [9] it was 0.492; in assay [10], -0.0994; in assay [11] it was 1.54; in assay [15] it was 3.08; in assay [17] it was -0.118. The composite z-score in [18] was 0.971; in [19], 1.06; in [20] it was -0.0564. Moreover, the z-score in assay [8] is 0.435 (inactive); in assay [12] it was 1.87 (inactive); in [13], 1.91 (inactive); in [14], 3.32 (inactive); in [16], 0.149 (inactive).

Take `CC(=O)NCCCC[C@@H]1NC(=O)[C@@H]2C[C@H](C(=O)NCCCC[N+](C)(C)C)[C@H](c3ccc(O)cc3)N2C1=O`: the composite z-score is -0.235 in [1]; 1.74 in assay [2]; 0.0056 in [3]; 0.88 in assay [4]; -0.188 in assay [5]; 1.21 in assay [6]. Besides, the composite z-score is 1.19 in assay [7]; 0.177 in [9]; 0.224 in assay [10]; 1.54 in [11]; 1.46 in assay [15]; -0.0774 in assay [17]. The results for the composite z-score in [18], in [19] and in assay [20] were 1.36, 1.09 and -0.0131, respectively. Besides, the z-score in assay [8] is 1.32 (inactive); in assay [12] it was 0.305 (inactive); in assay [13], -0.266 (inactive); in assay [14] it was -1.29 (inactive); in assay [16], 0.0855 (inactive).

As to `CN(C)C(=O)[C@@]1(CCS(=O)(=O)c2ccccc2)N=C(c2ccc(OCCCO)cc2)O[C@H]1c1ccccc1`, the composite z-score in assay [1] was -0.0356; in assay [2], 0.79; in assay [3] it was 0.163; in assay [4] it was 0.746; in assay [5] it was 1.35; in [6] it was 2.13. Also, the composite z-score in assay [7] came to 1.34; in assay [9], 1.52; in [10] it was 0.0401; in assay [11] it was 1.07; in assay [15], 3.51; in assay [17], 0.0932. For the same compound, the composite z-score was -0.135 in [18], 1.08 in assay [19] and -0.0215 in assay [20]. Further, the z-score is -0.522 (inactive) in assay [8]; -0.308 (inactive) in assay [12]; -0.255 (inactive) in assay [13]; 0.117 (inactive) in assay [14]; -0.16 (inactive) in assay [16].

As for `CN1C(=O)C2C=CC(C(O)c3ccc(F)cc3)N(Nc3ccccc3)C2C1=O` (stereo not given), the composite z-score in [1] was -0.12; in [2], -0.286; in assay [3], -0.0222; in [4] it was 0.208; in [5] it was 1.24; in assay [6] it was 1.35. The composite z-score in [7] is 1.34; in assay [9], 0.862; in [10], -0.215; in assay [11], 0.225; in assay [15] it was 3.69; in assay [17], 0.085. Further, the composite z-score in assay [18] came to 0.447; in [19] it was 1.02; in assay [20], 0.0034. Moreover, the z-score was -0.604 (inactive) in assay [8]; 0.397 (inactive) in [12]; 1.08 (inactive) in [13]; 1.97 (inactive) in assay [14]; -1.2 (inactive) in assay [16].

For `COc1ccccc1CN1C(=O)c2ccccc2[C@](Cc2ccccc2I)(C(=O)NCC(F)(F)F)[C@@H]1c1ccc(CO)cc1`, the composite z-score in [1] was 0.164; in assay [2] it was 0.847; in assay [3], -0.0454; in assay [4] it was 1.21; in assay [5], 0.981; in assay [6], 1.51. In addition, the composite z-score in [7] amounted to 1.36; in assay [9], 1.37; in assay [10], 0.0373; in assay [11], 1.55; in assay [15] it was 3.22; in assay [17], 0.126. Further, the values for the composite z-score in assay [18], in [19] and in assay [20] were 0.576, 0.872 and 0.0024, respectively. Also, the z-score in assay [8] is -0.719 (inactive); in assay [12], -0.23 (inactive); in [13] it was -0.503 (inactive); in assay [14], 0.0879 (inactive); in assay [16], -1.13 (inactive).

As to `COC(=O)c1c2oc(c1C(=O)OC)C(=O)N(C)Cc1cn(nn1)C[C@H](Cc1ccccc1)NC(=O)N[C@H](CO)CC2`, the composite z-score in assay [1] is -0.239; in assay [2], -0.705; in assay [3], -0.174; in assay [4], -0.248; in assay [5] it was -0.867; in [6], -0.638. Also, the composite z-score in [7] was -0.717; in assay [9], -0.276; in [10], 0.0854; in [11] it was -0.929; in assay [15] it was -0.609; in [17], -0.174. Besides, the values for the composite z-score in [18], in [19] and in [20] were -0.244, 0.15 and -0.154, respectively. In addition, the z-score in [8] was -0.161 (inactive); in assay [12], 1.23 (inactive); in assay [13], 0.914 (inactive); in assay [14], 0.556 (inactive); in assay [16], -0.666 (inactive).

Consider `COc1cc2c(cc1O)C(C)N(Cc1ccc([N+](=O)[O-])o1)CC2` (stereo not given), for which the composite z-score is 0.182 in assay [1]; 0.731 in assay [2]; -0.0138 in assay [3]; 1.15 in assay [4]; 1.3 in [5]; 1.53 in assay [6]. The composite z-score turned out to be 1.08 in [7]; 0.401 in assay [9]; 0.28 in assay [10]; 1.56 in assay [11]; 1.74 in assay [15]; 0.136 in [17]. Also, the composite z-score in assay [18] was 0.142; in assay [19], 1.07; in [20] it was 0.174. Besides, the z-score in assay [8] is 0.11 (inactive); in assay [12], -0.337 (inactive); in assay [13], -3.24 (inactive); in [14], -1.57 (inactive); in assay [16], -0.741 (inactive).

For the origin of these results see PubChem BioAssay.
